An excerpt weighted towards active compounds, which were near 2.4% of everything screened.
FEN1 inh – inhibitors of human flap endonuclease 1. P39748. Recombinant FEN1 flap cleavage, fluorescence, 15 min. Potency, µM (series often up to 114 µM), inactives show top-dose activity change, negative = inhibition, actives largely listed as inhibitors. hit rate 0.35% among 390,000. AID 588795; further: on the % scale 0 is the no-effect control and ±100 the full control effect; nearly all actives have a fitted effect of over 65% in size
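Recombinant FEN1 (10 nM) was preincubated with pin-transferred compounds for 15 min at room temperature, then flap DNA substrate (50 nM final) was added. Plates were read at 0 and 15 min, and normalized concentration–response data were fitted to a four-parameter Hill equation.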
Pol beta inh – DNA polymerase beta (human) inhibition; P06746; Pol beta primer extension/strand displacement, fluorescence kinetic; Potency, µM (highest dose often 114 µM), for the others: top-dose activity change, negative = inhibition, actives largely listed as inhibitors; hit rate 1.3% among 340,000; further: on the % scale 0 is the no-effect control and ±100 the full control effect
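Human Pol beta at 10 nM; strand-displacement substrate 50 nM final. Compound exposure 15 min at room temperature before start, reaction 10 min at room temperature.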
Pol eta inh-1 – inhibitors of human DNA polymerase eta; recombinant Pol eta, fluorescent DNA replication assay; Potency, µM (highest dose often 114 µM), without a hit: at the highest dose activity change, negative = inhibition, usual class: inhibitors; hit rate 1.2% among 390,000; Q9Y253; further: on the % scale 0 is the no-effect control and ±100 the full control effect
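Pol eta (10 nM) was preincubated with compounds for 15 min at room temperature, after which fluorescent replication substrate (50 nM final) was added to start the reaction. Fluorescence was read kinetically at 0 and 10 min.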
TDP1 inh – blocks human tyrosyl-DNA phosphodiesterase 1 | AID 485290 | Potency, µM (highest dose often 130 µM), for inactives: top-dose activity change, negative = inhibition, most hits filed as inhibitors | Q9NUW8 | recombinant TDP1, AlphaScreen DNA substrate cleavage | hit rate 0.28% among 350,000; further: on the % scale 0 is the no-effect control and ±100 the full control effect; nearly all actives have a fitted effect of over 40% in size
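E. coli-derived human Tdp1, 1 nM final. Cpd preinc 15 min RT; substrate 15 nM final, 5 min RT; AS bead mix 10 ug/ml final, 10 min RT. Signal loss = tyrosine-FITC cleavage. No-enzyme wells = max signal.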
Pol kappa inh-1 – blocks human DNA polymerase kappa activity | Potency, µM (titrated, usually from 107 µM), for inactives: at the top dose activity, negative = inhibition, most hits filed as inhibitors | purified Pol kappa, fluorescent DNA synthesis assay, 10 min | Q9UBT6 | hit rate 0.53% among 400,000 | AID 588579; further: on the % scale 0 is the no-effect control and ±100 the full control effect
Target sequence (Q9UBT6 whole entry, looked up): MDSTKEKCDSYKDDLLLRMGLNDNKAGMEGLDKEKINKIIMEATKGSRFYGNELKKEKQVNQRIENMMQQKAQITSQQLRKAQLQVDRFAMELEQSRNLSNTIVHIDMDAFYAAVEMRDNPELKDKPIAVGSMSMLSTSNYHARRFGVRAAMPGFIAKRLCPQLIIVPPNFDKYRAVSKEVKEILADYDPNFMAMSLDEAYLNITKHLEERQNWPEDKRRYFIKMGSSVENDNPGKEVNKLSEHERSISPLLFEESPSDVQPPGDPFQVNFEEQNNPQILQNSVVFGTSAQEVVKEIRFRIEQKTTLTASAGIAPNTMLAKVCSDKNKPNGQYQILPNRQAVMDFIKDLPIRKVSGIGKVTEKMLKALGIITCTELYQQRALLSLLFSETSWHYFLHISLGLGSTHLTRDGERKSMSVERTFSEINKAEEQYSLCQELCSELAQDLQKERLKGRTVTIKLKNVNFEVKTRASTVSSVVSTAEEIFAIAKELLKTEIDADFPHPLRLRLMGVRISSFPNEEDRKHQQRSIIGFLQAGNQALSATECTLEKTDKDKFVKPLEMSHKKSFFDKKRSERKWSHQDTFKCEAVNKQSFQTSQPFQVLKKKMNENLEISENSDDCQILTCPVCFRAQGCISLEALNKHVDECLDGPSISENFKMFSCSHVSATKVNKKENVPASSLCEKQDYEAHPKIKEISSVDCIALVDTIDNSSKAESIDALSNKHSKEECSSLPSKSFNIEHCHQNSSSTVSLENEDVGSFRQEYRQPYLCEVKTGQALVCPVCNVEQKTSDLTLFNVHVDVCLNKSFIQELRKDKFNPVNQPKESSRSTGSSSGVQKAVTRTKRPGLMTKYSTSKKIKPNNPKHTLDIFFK
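First, compounds were pin-transferred onto 10 nM Pol kappa. After 15 min at room temperature, substrate was added to 50 nM final. Fluorescence was then measured kinetically at 0 and 10 min.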
Pol iota inh – blocks human DNA polymerase iota activity. hit rate 1% among 390,000. Q9UNA4. Potency, µM (highest dose often 115 µM), for inactives: at the top dose activity, negative = inhibition, most hits filed as inhibitors. Pol iota fluorescent replication assay, 10 min
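Pol iota at 10 nM preincubated 15 min with compounds at room temperature; reaction started with fluorescent substrate, 50 nM final. Fluorescence read kinetically at 0 and 10 min; buffer-only wells as negative control.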
TbPGK inh – TbPGK inhibition, hit validation; shares compounds with Pol kappa inh-1; TbPGK coupled GAPDH assay, Kinase-Glo luminescence; Potency, µM (doses to about 57.5 µM), for inactives: top-dose activity change, negative = inhibition, actives largely listed as inhibitors; hit rate 79% among 500; AID 686980; further: on the % scale 0 is the no-effect control and ±100 the full control effect; nearly all actives have a fitted effect of over 65% in size
POLI cherry-pick – Inhibitors of human DNA polymerase iota, confirmation | Potency, µM, hits mostly inhibitors | shares compounds with Pol kappa inh-1 | hit rate 77% among 1,500 | Pol iota primer extension, TAMRA/BHQ fluorescence | AID 720496
Pol kappa inh-2 – confirmation of human DNA polymerase kappa inhibitors; shares compounds with Pol eta inh-1; purified Pol-kappa, fluorescent strand-displacement substrate; Potency, µM, actives largely listed as inhibitors; hit rate 76% among 920
Pol eta inh-2 – confirmation of human DNA polymerase eta inhibitors; hit rate 64% among 2,600; Pol eta primer extension, TAMRA/BHQ fluorescence, 10 min; AID 720502; shares compounds with Pol eta inh-1; Potency, µM, usual class: inhibitors
* hit, by the source's call; ! = a repeat was not active; [ ] = remark or other dose. The call rests on the fitted dose curve; in most records, active means well fitted curve in the direction sought with a large enough effect; inconclusive means small, poorly fitted or top-dose-only effect, or another doubt; inactive means no such curve, though single readings can be large; an effect the other way counts as inactive or inconclusive. Potency means the concentration at half of the fitted maximal effect.

How did O=S(=O)(c1cc(O)ccc1O)c1cccc2c(S(=O)(=O)c3cc(O)ccc3O)cccc12 do in these assays?
FEN1 inh: 35µM*; Pol eta inh-1: 4.5µM*; Pol kappa inh-1: 18µM*; Pol iota inh: 7.9µM*; TbPGK inh: 3.7µM*; POLI cherry-pick: 8.4*; Pol kappa inh-2: 9.5*; Pol eta inh-2: 15*

How did Nc1ccc(Nc2ccccc2)c(S(=O)(=O)O)c1 do in these assays?
FEN1 inh: -1%; Pol beta inh: 11µM*; Pol eta inh-1: 16µM*; TDP1 inh: 56µM*; Pol kappa inh-1: 79µM*; Pol iota inh: 11µM*; POLI cherry-pick: 47*; Pol kappa inh-2: 8.4*; Pol eta inh-2: 38*

What do the screens show for `Cc1ccc(C)c(SCC(=O)OCC(=O)c2ccco2)c1`?
FEN1 inh: inconclusive; Pol beta inh: 22µM*; Pol eta inh-1: 35µM*; Pol kappa inh-1: inconclusive; Pol iota inh: 20µM*; POLI cherry-pick: inconclusive; Pol eta inh-2: inconclusive

Results for CCOC(=O)c1cc(-c2ccc(OC)cc2)n(CCC(=O)NCCc2ccccc2)c1C ?
FEN1 inh: -15%; Pol beta inh: -15%; Pol eta inh-1: -14%; TDP1 inh: 9%; Pol kappa inh-1: -10%[60.1 µM]; Pol iota inh: -24%

How did O=C1NN(c2ccccc2)C(=O)/C1=C\c1coc2ccc(O)cc2c1=O do in these assays?
FEN1 inh: -8%; Pol beta inh: inconclusive; Pol eta inh-1: inconclusive; Pol kappa inh-1: inconclusive; Pol iota inh: inconclusive; Pol eta inh-2: inconclusive

What do the screens show for `O=C(NN1C(=O)CSC1=S)C(=O)NN1C(=O)CSC1=S`?
FEN1 inh: inconclusive; Pol beta inh: 1.8µM*; Pol eta inh-1: 28µM*; Pol kappa inh-1: inconclusive; Pol iota inh: inconclusive; POLI cherry-pick: 34*; Pol eta inh-2: 21*

What do the screens show for `O=C(O)c1ccc(C[n+]2c(-c3ccccc3)csc2Nc2ccccc2)cc1`?
FEN1 inh: -9%; Pol beta inh: 24%; Pol eta inh-1: inconclusive; TDP1 inh: 3%; Pol kappa inh-1: -7%; Pol iota inh: -17%

Results for CCn1cc2nc(SCC(=O)Nc3ccc(F)cc3F)n(Cc3ccccc3)c(=O)c2n1 ?
FEN1 inh: -12%; Pol beta inh: 17%; Pol eta inh-1: -22%; TDP1 inh: 1%; Pol kappa inh-1: -20%; Pol iota inh: 12%

Results for CC/C=C\C/C=C\C/C=C\CCCCCCCC(=O)O ?
FEN1 inh: -17%; Pol eta inh-1: 7.9µM*; TDP1 inh: 5µM*!; Pol kappa inh-1: 28µM*!; Pol iota inh: 13µM*; POLI cherry-pick: 30*; Pol kappa inh-2: 9.5*; Pol eta inh-2: 24*

What do the screens show for `CCC(C)NC(=O)NC(=O)CSc1nnc(-c2ccccc2F)n1C1CC1` (stereo not given)?
FEN1 inh: -4%; Pol beta inh: 7%; Pol eta inh-1: -8%; TDP1 inh: 2%; Pol kappa inh-1: -5%; Pol iota inh: 27%

Screening results as filed in PubChem.
